# From PubChem BioAssay AID493034 (The Scripps Research Institute Molecular Screening Center, 2011)
# Screen size: about 2,400 compounds; about 2,200 (92%) were called active. So high a share suggests a set chosen from earlier hits. The list shows a part of the results. A number with no mark means an inactive call.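 The calls were made as follows: active = mean inhibition over triplicate runs exceeds the cutoff derived for the earlier primary screen (cut at about 25% in these data); inactive = the rest.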
# Molecular target: Platelet-activating factor acetylhydrolase IB subunit alpha2 (Homo sapiens) (UniProt P68402)
# Experiment: PAFAH1B2 inhibitors, confirmation, biochemical, fluorescence polarization, FP-rhodamine probe, triplicate (AID 493034);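 also: 0% = enzyme with DMSO and 100% = wells lacking PAFAH1B2 protein; inhibitors lower polarization by leaving the probe unbound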
# Details: recombinant PAFAH1B2, FP-rhodamine probe fluorescence polarization; at 3.39 µM; stronger effect = higher value
# Platelet-activating factor acetylhydrolase IB subunit alpha2 (Homo sapiens), sequence (P68402 whole entry, looked up): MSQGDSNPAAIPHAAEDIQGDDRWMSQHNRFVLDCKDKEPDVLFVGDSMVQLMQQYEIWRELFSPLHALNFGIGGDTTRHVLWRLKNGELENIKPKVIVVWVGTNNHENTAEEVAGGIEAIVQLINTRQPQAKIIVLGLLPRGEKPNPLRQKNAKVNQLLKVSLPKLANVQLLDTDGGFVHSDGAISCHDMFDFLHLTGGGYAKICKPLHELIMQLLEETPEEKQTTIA
row,Compound,inhibition
1,O=C(N/N=C/c1c(O)n(Cc2ccc(F)cc2)c(=S)[nH]c1=O)c1ccncc1,40.2% (active)
2,O=S(=O)(c1ccc(Cl)cc1)c1ccc(Cl)cc1,42.9% (active)
3,O=c1[nH]c(=S)n(Cc2ccc(F)cc2)c(O)c1C=NCC1CCCO1 (configuration not stated),27.5% (active)
4,O=P(NS(=O)(=O)c1ccc(Br)cc1)(Oc1ccccc1)Oc1ccccc1,78.1% (active)
5,O=C1CC(=O)N(Cc2ccccc2)C(=S)N1,15.9%
6,O=P(NS(=O)(=O)c1ccc(Cl)cc1)(Oc1ccccc1)Oc1ccccc1,81.3% (active)
7,CNC(=O)Oc1ccc(C(=O)N2c3ccccc3NC(=O)C2C)cc1 (configuration not stated),43.6% (active)
8,O=C(OCCN1CCOCC1)C1(c2ccccc2)CCCC1,32.4% (active)
9,O=C1NC(=O)C(=Cc2ccc(-c3ccc(F)cc3O)o2)C(=O)N1,20.5%
10,COC(=O)C1=C(c2ccc(C(C)=O)cc2)C[C@@H]2CC[C@H]1N2C(=O)NCc1ccc(C(F)(F)F)cc1,28% (active)
11,O=C(O)c1c[nH]c2ccc(S(=O)(=O)N(CCCl)CCCl)cc12,26% (active)
12,O=C(N/N=C/c1c(O)n(Cc2ccc(F)cc2)c(=O)[nH]c1=O)c1ccccc1,23.9%
13,Cn1c(O)c(/C=C2\N=c3ccccc3=C2CCNC(=S)NC2CC2)c(=O)n(C)c1=O,84.3% (active)
14,O=C(O)CCn1cc(C=C2C(=O)NC(=O)NC2=O)c(-c2ccc(Br)cc2)n1,36.4% (active)
15,Cc1ccc(OCCOc2cccc(C=C3C(=O)NC(=O)NC3=O)c2)cc1,36.7% (active)
16,O=C(O)C1(c2ccc(Cl)cc2)CCC1,37% (active)
17,O=c1[nH]c(=S)n(Cc2ccc(F)cc2)c(O)c1/C=N/N1CCCCCC1,27.4% (active)
18,COC(=O)C1=C(c2ccc(C(C)=O)cc2)C[C@@H]2CC[C@H]1N2C(=O)NCc1ccc(F)cc1,23.9%
19,O=C(Cc1ccc(N(CCCl)CCCl)cc1)NC(Cc1ccc(Cl)cc1)C(=O)O (configuration not stated),63% (active)

row,Compound,inhibition
1,O=P(O)(Oc1ccccc1)OC(c1ccccc1)C(F)(F)C(F)(F)F (configuration not stated),85.5% (active)
2,NP(=O)(OCCCc1ccccc1)Oc1ccccc1 (configuration not stated),51.6% (active)
3,BrCC(Br)C1CCC(Br)C(Br)C1 (configuration not stated),56.7% (active)
4,CNC(=O)O/N=C(\N)Cc1csc2ccc(Cl)cc12,54.9% (active)
5,Cc1ccc(S(=O)(=O)NP(=O)(Oc2ccccc2)Oc2ccccc2)cc1,51.9% (active)
6,CC1CC(OP(O)(=S)c2ccc(N(C)C)cc2NC(=O)c2cccs2)CC(C)(C)C1 (configuration not stated),17.3%
7,O=C(Cc1ccccc1)NC(Cc1ccc(Cl)cc1)C(=O)O (configuration not stated),28.4% (active)
8,Nc1ccc(C2(c3ccc(N)cc3)CCCCC2)cc1,45.2% (active)
9,NP(=O)(OCCCc1ccccc1)Oc1ccc(Cl)cc1 (configuration not stated),88.8% (active)
10,O=c1[nH]c(=S)n(Cc2ccc(F)cc2)c(O)c1/C=N/N1CCCCC1,38.2% (active)
11,Nc1ccc2cc(Br)ccc2c1,70.6% (active)
12,O=C1CN=C(c2ccccc2)c2ccccc2N1Cc1ccc(C(F)(F)F)cc1,57.8% (active)
13,Cc1ccc(Sc2ccc(C=C3C(=O)N(C)C(=O)N(C)C3=O)o2)cc1,62.6% (active)
14,O=c1[nH]c(=S)n(CCC2=CCCCC2)c(O)c1/C=N/Nc1ccccc1,29.8% (active)
15,C=C[C@@H]1C[C@@]1(C)[C@@H](NP(=O)(c1ccccc1)c1ccccc1)c1ccccc1,29.2% (active)
16,Cc1ccc(-c2nc3ccc(Cl)cc3n2OC(=O)N(C)C)cc1,59% (active)
17,Cc1ccc2c(c1)=NC(=O)/C(=C/c1c(O)[nH]c(=O)[nH]c1=O)C=2,21.7%
18,FC(F)(F)c1cccc(-n2nnnc2C2(N3CCOCC3)CCCCC2)c1,23.3%
